Sampled rows, rich in hits. Any-hit rate of the full collection: about 8.9%.
IMPase Li inh: qHTS Assay for Identifying the Cell-Membrane Permeable IMPase Inhibitors: Potentiation with Lithium; 0.35% of 210,000 active; CHO-M1 cells, IP1 TR-FRET (IP-One), carbachol + lithium; Potency, µM (titrated, usually from 59.4 µM), for the others: at the highest dose activity, negative = IMPase inhibition, hits mostly inhibitors;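 further: IP1 builds up when IMPase is blocked and the TR-FRET signal falls; potency means the concentration at half of the fitted maximal effect; plate controls were basal vehicle for no effect and high inhibitor control for full effect; nearly all actives have a fitted effect of over 50% in size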
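IP1 accumulation measured by competitive TR-FRET in lysed CHO-M1 cells after 30 min compound exposure at 37C, with a small lithium addition to potentiate weak responses. Hill-equation AC50 from ratio and donor-channel data.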
NPSR antagonist: qHTS Assay for Antagonists of the Neuropeptide S Receptor: cAMP Signal Transduction. Q6W5P4. CHO-NPSR cells, cAMP TR-FRET, antagonist mode. Potency, µM (titrated, usually from 38.3 µM), inactives show at the top dose activity change, negative = inhibition, actives largely listed as inhibitors. 1% of 220,000 active; further: potency means the concentration at half of the fitted maximal effect; nearly all actives have a fitted effect of over 50% in size
ALDH1A1 block: qHTS Assay for Inhibitors of Aldehyde Dehydrogenase 1 (ALDH1A1); Purified ALDH1A1, NADH fluorescence, propionaldehyde substrate; Potency, µM (series often up to 75.3 µM), without a hit: at the top dose activity, negative = inhibition, actives largely listed as inhibitors; 7.3% of 220,000 active; AID 1030, 2008; active means well fitted inhibition curve with a large enough effect, not every such curve was filed as active; inconclusive means small, poorly fitted or top-dose-only effect, or another doubt; inactive means no such curve, though single readings can be large or run the other way;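 further: potency means the concentration at half of the fitted maximal effect; plate controls were no enzyme wells and a reference inhibitor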
Target sequence (P00352 whole entry, looked up): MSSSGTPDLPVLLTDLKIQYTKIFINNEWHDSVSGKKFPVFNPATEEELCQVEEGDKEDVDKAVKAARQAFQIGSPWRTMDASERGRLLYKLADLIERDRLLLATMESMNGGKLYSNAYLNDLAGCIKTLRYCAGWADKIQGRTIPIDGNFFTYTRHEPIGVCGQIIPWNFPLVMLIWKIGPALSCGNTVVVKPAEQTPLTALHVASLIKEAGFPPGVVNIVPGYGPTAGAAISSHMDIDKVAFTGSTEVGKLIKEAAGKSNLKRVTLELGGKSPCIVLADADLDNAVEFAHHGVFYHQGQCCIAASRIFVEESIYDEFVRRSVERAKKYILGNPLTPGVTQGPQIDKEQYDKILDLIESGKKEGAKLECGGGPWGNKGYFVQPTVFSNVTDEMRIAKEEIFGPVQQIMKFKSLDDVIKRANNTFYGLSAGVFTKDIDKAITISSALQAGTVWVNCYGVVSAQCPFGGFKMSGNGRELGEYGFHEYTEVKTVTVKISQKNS
IMPase cell inh: qHTS Assay for Identifying the Cell-Membrane Permeable IMPase Inhibitors | CHO-M1 cells, IP1 accumulation, HTRF TR-FRET ratio | Inositol monophosphatase 1 (Rattus norvegicus), P97697 | 120,000 tested, under 10 active | inhibition (IP1 accumulation), % at 46.1 µM; active means well fitted curve in the direction sought with a large enough effect in the signal ratio, not every such curve was filed as active; inconclusive means small, poorly fitted or top-dose-only effect, or a change in a side signal; inactive means no such curve, though single readings can be large or run the other way; the % refers to the signal ratio;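 further: cells stimulated with carbachol in lithium chloride buffer; plate controls were DMSO basal wells for no effect and reference inhibitor wells for full effect; higher means more IMPase inhibition seen as more IP1 and lower FRET ratio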
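Measured: the HTRF emission ratio (665/620 nm) plus the 620 nm donor channel, each fitted to the Hill equation to give AC50. Cells were CHO-M1 given compounds up to 46 uM and a 30 min carbachol stimulation at 37C.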
HPGD inh: qHTS Assay for Inhibitors of HPGD (15-Hydroxyprostaglandin Dehydrogenase); 4.3% of 150,000 active; Potency, µM, for the others: top-dose activity change, negative = inhibition, most hits filed as inhibitors; 15-hydroxyprostaglandin dehydrogenase [NAD(+)] (Homo sapiens), P15428; purified HPGD, NADH fluorescence kinetic, PGE2 substrate; active means well fitted inhibition curve with a large enough effect, not every such curve was filed as active; inconclusive means small, poorly fitted or top-dose-only effect, or another doubt; inactive means no such curve, though single readings can be large or run the other way; further: potency means the concentration at half of the fitted maximal effect
Target sequence (P15428 whole entry, looked up): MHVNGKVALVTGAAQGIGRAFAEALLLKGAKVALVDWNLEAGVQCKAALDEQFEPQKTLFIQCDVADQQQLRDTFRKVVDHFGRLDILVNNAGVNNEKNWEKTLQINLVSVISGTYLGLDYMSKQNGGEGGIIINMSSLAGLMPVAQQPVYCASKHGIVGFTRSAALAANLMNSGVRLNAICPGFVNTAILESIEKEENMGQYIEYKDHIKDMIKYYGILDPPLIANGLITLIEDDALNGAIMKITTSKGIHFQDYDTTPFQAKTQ
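NADH formation kinetics: reaction with 30 uM PGE2 and 1 mM NAD+ (final), 20 nM enzyme, Tris-HCl pH 8 with Tween 20, after 15 min compound preincubation at room temperature. Fluorescence change, last versus first of five reads.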
ALOX12 inhib: qHTS Assay for Inhibitors of 12-hLO (12-human lipoxygenase). Polyunsaturated fatty acid lipoxygenase ALOX12 (Homo sapiens), P18054. purified 12-hLO, xylenol orange hydroperoxide absorbance. Potency, µM (top dose mostly 57.1 µM), for inactives: top-dose activity change, negative = inhibition, usual class: inhibitors. 0.12% of 150,000 active. AID 1452, 2008; further: potency means the concentration at half of the fitted maximal effect; nearly all actives have a fitted effect of over 55% in size
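Hydroperoxide output read as Fe(III)-xylenol orange absorbance, 573-to-405 nm ratio, after 30 min reaction with 40 uM arachidonic acid. Enzyme: 150 nM purified human 12hLO, 15 min compound preincubation; 25 mM Hepes pH 7.0, room temperature.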
* = called active by the depositor; ? = inconclusive; . = no result given; [ ] = remark or other dose. Unless noted, the call rests on the fitted dose curve; in most records, active means well fitted curve in the direction sought with a large enough effect; inconclusive means small, poorly fitted or top-dose-only effect, or another doubt; inactive means no such curve, though single readings can be large; an effect the other way counts as inactive or inconclusive. Unless noted, on the % scale 0 is the no-effect control and ±100 the full control effect.

SMILES	IMPase Li inh	NPSR antagonist	ALDH1A1 block	IMPase cell inh	HPGD inh	ALOX12 inhib
CC1CCCN(C2=C(NS(=O)(=O)c3ccc(Cl)cc3)C(=O)c3ccccc3C2=O)C1 (stereo unspecified)	42%	-46%	13µM*	.	-25%	-3%
COC(=O)c1c(C)oc(C)c1S(=O)(=O)N(C)C1CCCCC1	.	7%	4%	.	.	.
Cc1ccccc1OCC(=O)NNC(=O)CCN1C(=O)c2ccccc2C1=O	4%	17%	-4%	.	.	.
O=C(c1cccc(Cl)c1)N1CCN(c2ccccn2)CC1	35%[38.3 µM]	-5%[46.1 µM]	?	0	-12%	-3%
O=C(c1ccccc1)N1CCCCC(Sc2nnnn2-c2ccccc2)C1=O (stereo unspecified)	17%	-8%[46.1 µM]	3.5µM*	-7	-11%	5%
COCCCNC(=O)C1CCC(CNS(=O)(=O)c2ccc(C)cc2)CC1 (stereo unspecified)	2%	10%	11µM*	.	.	.
CN(C)/C=C/c1onc(-c2c(F)cccc2Cl)c1C#N	?	-24%	3.5µM*	.	.	.
CC(/C=N/NC(=O)Cn1nccc1C)=C\c1ccc(C(C)C)cc1	0%	-13%	1%	.	-20%	-6%
CCN1CCN(C(=S)NCC2CCCO2)CC1 (stereo unspecified)	0%	2%	0.5µM*	.	.	.
O=C1c2cccc3cccc(c23)C(=O)N1Nc1ccccc1	-1%	8%	25µM*	.	.	.
Nc1nonc1C(=Nc1ccc(Br)cc1)NO	-3%[38.3 µM]	7%[46.1 µM]	-5%	3	?	6%
O=C(O)[C@H]1CC=CC[C@@H]1C(=O)Nc1cccc(O)c1	-6%	.	0%[13.5 µM]	.	-8%	6%[11.4 µM]
O=C(CSc1nc2ccccc2c(=O)[nH]1)c1ccccc1	?	-8%[46.1 µM]	?	?	13µM*	2%
O=C(CN1N=C(c2ccccc2)CCC1=O)NCc1ccccc1	5%	7%	-2%	.	.	.
CC1=C(C)/C(=N\OS(=O)(=O)c2ccccc2)C=CC1=O	60%[38.3 µM]	5µM*	?	33	-11%	-12%
Cc1cc(C)c(S(=O)(=O)N2CCN(c3ccc([N+](=O)[O-])c(-n4nc(C)cc4C)c3)CC2)c(C)c1	6%[38.3 µM]	-14%[46.1 µM]	-4%	7	-12%	10%
CC(C)(C)C(=O)Nc1sc(-c2ccccc2)cc1C(=O)O	.	13µM*	.	.	.	.
Nc1ccc(N2CCCCCC2)cc1	66%[38.3 µM]	?	7.9µM*	4	-11%	-26%
CN(Cc1nc2ccccc2c(=O)[nH]1)c1ccccc1	5%	14%	-2%	.	-8%	-1%
CC(C)c1ccccc1-n1cc[nH]c1=S	-1%	10%	10µM*	.	.	.
COC(=O)c1ccc(-c2ccc(C(=O)N3CCCN(C)CC3)cc2)cc1	-7%[38.3 µM]	-3%[46.1 µM]	14%	4	1.3µM*	5%
COC(=O)C(Cc1cncn1COCc1ccccc1)NC(=O)OC(C)(C)C (stereo unspecified)	-18%[38.3 µM]	-17%[46.1 µM]	20µM*	4	-5%	-1%
COc1cccc(-c2nc3ccccc3c(=O)o2)c1	30%[38.3 µM]	-12%[46.1 µM]	?	-3	?	5%
Nc1c(C(=O)Nc2ccc(F)cc2)sc(=S)n1-c1ccccc1F	-6%	-22%	13µM*	.	.	.
CCOC(=O)CC(NC(=O)c1cc2cccc(OC)c2oc1=O)c1cccc([N+](=O)[O-])c1 (stereo unspecified)	2%	-2%	22µM*	5	?	0%
SMILES	IMPase Li inh	NPSR antagonist	ALDH1A1 block	IMPase cell inh	HPGD inh	ALOX12 inhib
COC(=O)N1CCC2(CCCN(C(=O)Nc3ccc(OC)cc3)C2)CC1	-6%	.	3%	.	1%	-2%
COc1ccc(-n2c(=O)cc(N3CCN(c4ccccc4F)CC3)[nH]c2=O)cc1	13%[38.3 µM]	-7%[46.1 µM]	4µM*	-2	2%	-2%
C=CCn1c(O)c(N=NC(=O)c2ccccc2NS(=O)(=O)c2cccs2)c2ccccc21	.	-19%[46.1 µM]	4.5µM*	1	.	-2%
CCC(c1nnnn1Cc1ccco1)N(Cc1cc2cc(C)cc(C)c2[nH]c1=O)CC1CCCO1 (stereo unspecified)	35%[38.3 µM]	?	13µM*	8	-15%	-7%
CSc1cccc(NC(=O)Cc2ccccc2[N+](=O)[O-])c1	4%	-2%	35µM*	.	.	.
CC(=O)Nc1cccc(C(=O)N/N=C/c2ccc(F)cc2)c1	-2%	4%	4%	.	-15%	-2%
CC(C)(C)c1ccc(S(=O)(=O)NCc2ccc(C(=O)N3CCCC3)cc2)cc1	14%[38.3 µM]	-15%[46.1 µM]	4µM*	-5	?	-1%
O=C(O)/C=C/C(=O)c1ccc(O)cc1	.	-15%	14µM*	.	.	.
CCOc1ccc(NC(=S)Nc2ccc3nsnc3c2)cc1	-5%	10µM*	3.5µM*	.	28µM*	-25%
COc1ccc(CCNC(=O)CSc2nc3c(c(=O)n(C)c(=O)n3C)n2C)cc1OC	6%	-10%[46.1 µM]	8%	-5	-9%	1%
O=C(c1cc(Br)c(Br)s1)N1CCN(C/C=C/c2ccccc2)CC1	35%[38.3 µM]	-12%[46.1 µM]	-6%	-9	-14%	-16%
O=c1c(-c2cccc3ccccc23)[n+]([O-])c2ccccc2n1O	-12%[38.3 µM]	-11%[46.1 µM]	-2%	0	-11%	-29%
S=c1[nH]nc(-c2ccccc2)n1/N=C/c1cccs1	10%	-12%[46.1 µM]	25µM*	-8	18µM*	-3%
Cn1c(=O)c2c(nc(CN3CCN(CCO)CC3)n2Cc2cccc3ccccc23)n(C)c1=O	40%[38.3 µM]	-6%[46.1 µM]	4.5µM*	1	-2%	8%
CC(C)CNC(=O)CCCSc1nc2ccccc2[nH]1	-6%	16%	6%	.	.	.
N#Cc1c(SCC(N)=O)nc2c(c1-c1ccc(O)cc1)CCCC2	31%[38.3 µM]	-7%[46.1 µM]	7.1µM*	-1	-23%	-3%
COc1cc(OC)cc(-c2nnc(SCC(=O)N(C(C)C)C(C)C)o2)c1	?	?	11%	2	-9%	2%
Cc1cc(Cl)c(S(=O)(=O)N2CC(C)OC(C)C2)cc1OCC(N)=O (stereo unspecified)	18%[38.3 µM]	-8%[46.1 µM]	5%	-7	0%	-1%
Cc1ccc(S(=O)(=O)/C(C#N)=C/c2c[nH]c3ccccc23)cc1	36%[38.3 µM]	-13%[46.1 µM]	8%	13	-7%	-19%
CC(C)NS(=O)(=O)c1ccc(NC(=S)NC(=O)c2cccc([N+](=O)[O-])c2)cc1	9%	-12%	8.9µM*	.	?	-14%

Bioassay records from PubChem.
